The structures appear in SMILES notation. Hit rate of the full screen: of about 2,400 compounds, about 750 (31%) were called active. Some of the results follow. A number with no mark means an inactive call.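 Rule for the calls: active = median signal gain over dofetilide-blocked control wells reaching their mean plus 3 SD, so readout 1 at least 0; inactive = the rest.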

This assay deals with Voltage-gated inwardly rectifying potassium channel KCNH2 (Homo sapiens) (UniProt Q12809). In words: hERG protection against dofetilide inhibition, confirmation, cell-based, thallium flux, duplicate retest, dofetilide IC70 (AID 1835). Conditions: hERG cell line, FluxOR thallium flux, dofetilide-blocked; at 10 µM; stronger effect = higher value. Background: Block of hERG is tested as a sign of cardiac risk.
Chain of Voltage-gated inwardly rectifying potassium channel KCNH2 (Homo sapiens) (Q12809 whole entry, looked up): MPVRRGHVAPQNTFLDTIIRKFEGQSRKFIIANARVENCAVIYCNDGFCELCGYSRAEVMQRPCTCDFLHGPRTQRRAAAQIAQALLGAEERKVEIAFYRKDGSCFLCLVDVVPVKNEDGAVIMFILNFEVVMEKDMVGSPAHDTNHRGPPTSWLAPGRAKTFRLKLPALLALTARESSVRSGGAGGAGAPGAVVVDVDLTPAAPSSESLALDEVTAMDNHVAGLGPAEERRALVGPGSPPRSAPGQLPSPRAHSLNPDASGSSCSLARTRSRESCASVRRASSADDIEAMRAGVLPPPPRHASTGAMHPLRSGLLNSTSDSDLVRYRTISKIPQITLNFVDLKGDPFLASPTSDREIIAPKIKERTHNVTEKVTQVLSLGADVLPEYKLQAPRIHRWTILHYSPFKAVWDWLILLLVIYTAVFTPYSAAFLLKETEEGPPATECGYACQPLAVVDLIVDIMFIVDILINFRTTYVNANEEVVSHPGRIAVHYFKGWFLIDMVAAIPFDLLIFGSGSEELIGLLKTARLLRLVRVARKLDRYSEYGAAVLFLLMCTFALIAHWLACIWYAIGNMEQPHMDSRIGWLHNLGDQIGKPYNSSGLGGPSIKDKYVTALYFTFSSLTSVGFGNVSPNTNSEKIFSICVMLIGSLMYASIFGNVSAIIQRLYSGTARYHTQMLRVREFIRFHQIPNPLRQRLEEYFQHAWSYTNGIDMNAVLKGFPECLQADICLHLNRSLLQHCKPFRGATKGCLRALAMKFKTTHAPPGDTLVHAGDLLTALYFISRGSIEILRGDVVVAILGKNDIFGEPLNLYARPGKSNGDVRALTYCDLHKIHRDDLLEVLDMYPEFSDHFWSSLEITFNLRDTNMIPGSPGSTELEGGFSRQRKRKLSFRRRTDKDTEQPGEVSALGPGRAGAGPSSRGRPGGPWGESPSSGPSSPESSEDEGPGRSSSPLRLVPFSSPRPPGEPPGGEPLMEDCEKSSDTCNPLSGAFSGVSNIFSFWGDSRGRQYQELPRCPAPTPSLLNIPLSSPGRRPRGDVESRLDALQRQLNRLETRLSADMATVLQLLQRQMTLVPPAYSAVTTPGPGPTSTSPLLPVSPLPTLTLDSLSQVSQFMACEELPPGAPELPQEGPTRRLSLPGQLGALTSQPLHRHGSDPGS
As to `O=C(CN1C(=O)COc2ccccc21)NCCCN1CCOCC1`, the activity increase over dofetilide control, less the hit threshold is -2%. To `Cn1cc([N+](=O)[O-])c(C(=O)NCc2cc3cc(Cl)ccc3[nH]2)n1` belongs -12%; to `C=CCSc1nc2sc3c(c2c(=O)n1CC)CCc1ccccc1-3`, -4%; to `C=CCNC(=O)CC(=O)N/N=C/c1cccs1`, 0%. Take `O=C(CNCC1CCCO1)N1CCCCCC1` (stereo unspecified): the activity increase over dofetilide control, less the hit threshold is -11%. To `COC(=O)CC1C(=O)NCCN1C(=S)NC(=O)c1sc2ccccc2c1Cl` (stereo unspecified) belongs -1%; to `CCn1c(=S)[nH]c2c(c1=O)C(C)(C)Cc1ccccc1-2`, 26% (active); to `CN(C)CCCN=C(NO)c1ccc(Cl)cc1Cl`, 4% (active). In the case of `CS(=O)(=O)c1sc(C(=O)NC(=S)Nc2ccc(OC(F)(F)F)cc2)c2c1C=CCC2` it was 11% (active). In the case of `C=CCc1cccc(C2Nc3ccccc3C(=O)N2O)c1O` (stereo unspecified) it was 1% (active).

With `O=C1C(c2ccccc2)C(c2ccccc2)NC(c2ccccc2)C1c1ccccc1` (stereo unspecified), the activity increase over dofetilide control, less the hit threshold is -17%.

Regarding `O=C(NC(=S)Nc1ccccc1N1CCCC1)c1ccccc1Br`, the activity increase over dofetilide control, less the hit threshold was -2%. To `O=C(CCCOc1ccc(Cl)cc1Cl)Nc1ccccc1C(=O)O` belongs 3% (active); to `Oc1c(N=NC(=S)Nc2ccccc2F)c2ccccc2n1Cc1ccccc1`, 36% (active). In the case of `CN(Cc1ccccc1)C1CCN(Cc2ccccc2[N+](=O)[O-])CC1` it was -16%; in that of `CC(C)CN(C(=O)COC(=O)CNC(=O)c1ccccc1F)c1c(N)n(Cc2ccccc2)c(=O)[nH]c1=O`, -11%; in that of `COc1ccc(NC(=O)C(=O)NNC(=O)COc2ccc(Cl)cc2)c(OC)c1`, 30% (active). As for `Cc1nn(Cc2ccccc2)c2c1C(c1cccnc1)C(C#N)=C(N)O2` (stereo unspecified), the activity increase over dofetilide control, less the hit threshold is -6%.

For `CCC(C)(C)NC(=O)c1ccc(Sc2nncn2C)c([N+](=O)[O-])c1`, the activity increase over dofetilide control, less the hit threshold was -4%. In the case of `Nc1nc2n(n1)C(=O)CC(c1ccc(Cl)cc1)N2` (stereo unspecified) it was -10%. On to `CCOc1ccccc1C(=O)NC1CC2CCCC(C1)N2Cc1nnnn1Cc1ccco1` (stereo unspecified), for which the activity increase over dofetilide control, less the hit threshold was -24%. In the case of `CCn1c(O)c(N=NC2=NC(=O)CS2)c2cc(C)ccc21` it was -10%. In the case of `O=C(N/N=C/c1ccc(OC(F)F)cc1)C1=COCCO1` it was -8%; in that of `Cc1ccc(C(=O)CC(=O)COc2ccc(Cl)cc2C)cc1`, 24% (active). To `CC(C)NC(=O)Nc1n[nH]c(Nc2ccc(Cl)cc2)n1` belongs -1%; to `Cc1ccc(NS(=O)(=O)c2ccc(NC(=O)c3ccccc3C(=O)O)cc2)cc1C`, -5%. On to `CCC(=O)c1cc2c(C)cc(=O)oc2c(C)c1O`, for which the activity increase over dofetilide control, less the hit threshold was -13%. In the case of `COC(=O)c1ccc(CSc2ncnc3sc(C)c(C)c23)o1` it was 7% (active). On to `CCN(CC(=O)Nc1c(F)cccc1F)C(=O)c1ccc(Cl)c(S(=O)(=O)N2CCCCC2)c1`, for which the activity increase over dofetilide control, less the hit threshold was -19%. For the compound `Cc1ccc(-c2nc(N)s[n+]2-c2ccccc2)cc1`, the activity increase over dofetilide control, less the hit threshold is 17% (active). In the case of `Oc1c(Cl)cc(Cl)cc1Sc1cc(Cl)cc(Cl)c1O` it was 76% (active). As for `CCn1ccnc1CN1CCCC(CO)(Cc2cccc(OC)c2)C1` (stereo unspecified), the activity increase over dofetilide control, less the hit threshold was -11%. `CN(CCc1ccccn1)C(=O)CCC1CCCN(C(=O)c2ccsc2)C1` (stereo unspecified): the activity increase over dofetilide control, less the hit threshold was -5%. Turning to `Cc1cc(C)n(-c2nc(NCCCN(C)C)c3c4c(sc3n2)CCCC4)n1`, the activity increase over dofetilide control, less the hit threshold is -10%. In the case of `COc1ccccc1-n1cnc2cc(NS(=O)(=O)c3ccc(Br)cc3)ccc21`, the activity increase over dofetilide control, less the hit threshold is -24%. Turning to `Cc1cccc(OCC(=O)NCc2nc(-c3ccccc3)no2)c1`, the activity increase over dofetilide control, less the hit threshold is -13%.

With `O=C(O)CSc1nc2ccccc2nc1Cc1ccccc1F`, the activity increase over dofetilide control, less the hit threshold was 5% (active). To `Cc1ccc(/C=C2/C(=N)N3N=C(CC(=O)N4CCCC4)SC3=NC2=O)cc1` belongs -2%; to `COc1cccc(/C=N/Nc2nc3ccccc3[nH]2)c1O`, -4%.

As to `S=c1[nH]cnc2scc(-c3ccccc3)c12`, the activity increase over dofetilide control, less the hit threshold is 51% (active). In the case of `COc1ccc(-n2c(SCc3ccccn3)nc3c(c2=O)SCC3)cc1OC` it was 3% (active); in that of `Cc1ccc(NC(=O)COc2cccnc2[N+](=O)[O-])cc1S(=O)(=O)N1CCOCC1`, -24%. As to `Cc1ccc2nc(-c3ccccn3)cc(C(=O)NC3CCN(C)CC3)c2c1`, the activity increase over dofetilide control, less the hit threshold was -19%. To `COc1cccc2sc(Nc3nc(-c4ccccn4)cs3)nc12` belongs -19%; to `COc1ccc(NC(=S)Nc2ccccn2)cc1`, -11%; to `O=c1c2cc(Cl)ccc2nc(-c2ccc(Cl)c(Cl)c2)n1O`, 124% (active).

Turning to `CCSc1nc(=S)cc(C)[nH]1`, the activity increase over dofetilide control, less the hit threshold is 49% (active). To `CCn1c(O)c(N=NC(=O)CNC(=O)c2ccccc2F)c2ccccc21` belongs -7%. With `c1ccc(-c2ccc(-c3ccncn3)cc2)cc1`, the activity increase over dofetilide control, less the hit threshold was -14%. In the case of `C/C(=N\NC(=S)Nc1c(C)cccc1C)c1cc2ccccc2o1` it was -5%; in that of `O=C(c1cccs1)N1CCN=C1SCc1ccccc1`, -20%.

For the origin of these results see PubChem BioAssay AID1835 (Johns Hopkins Ion Channel Center, 2009).
